# Values joined by “and” are separate entries in the source; they are usually repeats but may differ in a detail not shown here. Identical values can stand only once. Active and inactive are the calls of the source. Unless noted, the rule behind the calls is not given here.
# Tests used:
# [1] = tested on: Wnt5a (protein binding on small-molecule microarray); assay: small molecules binding Wnt5a protein – biophysical, small-molecule microarray, 635/667 nm fluorescence, primary screen (AID 1142); settings: 635 nm fluorescence, higher = more signal;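 note: fluorescence read at 667 nm with signal to noise per printed feature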
# [2] = ATP-based viability of Huh7 replicon cells – cell-based, CellTiter-Glo luminescence, basal, 48 h, cytotoxicity control for HCV replication inhibitor project, primary screen (AID 1143); settings: higher = more signal, called active from +8 up or from −8 down;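 note: Huh7 hepatoma cells carrying a hepatitis C replication reporter with no stimulus; test concentration not given here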
# [3] = Pseudomonas biofilm growth suppression – PAO1 strain, BacTiter-Glo luminescence, LB-PBS, primary screen (AID 1144); settings: P. aeruginosa PAO1 biofilm, 12 h, higher = more signal
# [4] = basal CRE-LacZ reporter activity in PC12 – cell-based, unstimulated, primary screen (AID 1145); settings: no forskolin, luminescence, 4.5 h, higher = more signal, called active from +8 up or from −8 down
# [5] = forskolin-driven CRE-LacZ activity in PC12 – cell-based, CRE-LacZ reporter, forskolin-stimulated, primary screen (AID 1146); settings: luminescence, 4.5 h, higher = more signal, called active from +8 up or from −8 down;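 note: PC12 cells with 6xCRE LacZ reporter stimulated by forskolin 10 µM; beta-galactosidase reporter signal reflecting CREB driven transcription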
# [6] = target: Streptavidin (Streptomyces avidinii) (UniProt P22629); assay: compounds binding control protein streptavidin – biophysical, small-molecule microarray, 635/667 nm fluorescence, artefact control for SMM compound annotation, primary screen (AID 1147); settings: higher = more signal;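 note: signal reflects streptavidin binding to arrayed compounds as a control protein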
# Sequence of Streptavidin (Streptomyces avidinii) (P22629 whole entry, looked up): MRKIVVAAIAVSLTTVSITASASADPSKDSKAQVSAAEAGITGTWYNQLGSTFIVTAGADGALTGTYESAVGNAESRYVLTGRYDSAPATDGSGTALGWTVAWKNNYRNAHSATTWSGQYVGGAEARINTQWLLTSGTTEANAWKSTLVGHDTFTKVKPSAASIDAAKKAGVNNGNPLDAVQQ
# [7] = probe aInhba binding on compound microarray – biochemical, small-molecule microarray, 635/667 nm fluorescence, primary screen (AID 1148); settings: higher = more signal;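 note: score merges 667nm spot fluorescence with signal-to-noise for antibody binding to printed compounds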
# Torsin-1A (Homo sapiens) [8] = target: Torsin-1A (Homo sapiens) (UniProt O14656); assay: TOR1A wild-type binding on microarray – cell lysate, small-molecule microarray, lysate, 635/667 nm, primary screen (AID 1149); settings: COS7 hTOR1A-WT lysate, 635 nm fluorescence, higher = more signal
# Sequence of Torsin-1A (Homo sapiens) (O14656 whole entry, looked up): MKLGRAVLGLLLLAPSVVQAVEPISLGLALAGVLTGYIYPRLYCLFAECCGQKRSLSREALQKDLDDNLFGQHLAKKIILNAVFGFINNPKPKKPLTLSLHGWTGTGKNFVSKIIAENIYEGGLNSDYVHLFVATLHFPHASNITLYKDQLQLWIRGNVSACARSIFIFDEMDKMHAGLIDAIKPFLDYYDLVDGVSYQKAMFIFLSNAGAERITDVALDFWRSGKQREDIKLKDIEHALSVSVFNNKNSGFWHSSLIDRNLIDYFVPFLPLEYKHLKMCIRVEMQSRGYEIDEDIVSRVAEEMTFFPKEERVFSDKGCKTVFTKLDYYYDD
# Torsin-1A (Homo sapiens) [9] = target: Torsin-1A (Homo sapiens) (UniProt O14656); assay: torsin A mutant lysate binding on microarrays – cell lysate, small-molecule microarray, COS7 lysate, 635/667 nm fluorescence, primary screen (AID 1150); settings: COS7 hTOR1A mutant lysate, 635 nm fluorescence, higher = more signal;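 note: score pools 667 nm emission and signal to noise measuring lysate protein binding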
# [10] = tested on: Sonic hedgehog protein (Shh); assay: Sonic hedgehog microarray binding compounds – biochemical, small-molecule microarray, 635/667 nm fluorescence, primary screen (AID 1151); settings: 635 nm fluorescence, higher = more signal;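 note: Shh protein binding to compounds spotted on small-molecule microarray slides; score combines spot fluorescence intensity with signal-to-noise across triplicate slides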
# [11] = optical density shifts of acrAB sulA E. coli – strain DRC41, OD650, 48 h, E. coli filamentation inducer project, primary screen (AID 1152); settings: higher = more signal, called active from +8 up or from −8 down;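 note: E. coli MC1000 strain DRC41 lacking acrAB efflux pump and sulA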
# [12] = probe aLefty1 binding on compound microarray – biochemical, small-molecule microarray, 635/667 nm fluorescence, primary screen (AID 1153); settings: higher = more signal;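 note: score merges spot fluorescence with signal-to-noise ratio from the scanned slide images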
# [13] = plasmodial surface anion channel blockers, osmotic lysis – cell-based, P. falciparum Indochina, OD700, 1 h, primary screen (AID 1154); settings: P. falciparum Indochina infected RBC osmotic lysis, higher = more signal, called active from +8 up or from −8 down
# [14] = plasmodial surface anion channel blockers, osmotic lysis – cell-based, P. falciparum Indochina, OD700, 2 h, primary screen (AID 1155);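 note: lysis reports solute entry through the parasite surface anion channel PSAC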; settings: P. falciparum Indochina infected erythrocytes, higher = more signal, called active from +8 up or from −8 down
# [15] = changes in parasitized red cell lysis, either direction – P. falciparum Indochina, OD700, 3 h, PSAC antagonist project, primary screen (AID 1156); settings: P. falciparum-infected erythrocytes, osmotic lysis, higher = more signal, called active from +8 up or from −8 down
# [16] = plasmodial surface anion channel blockers, osmotic lysis – cell-based, P. falciparum Indochina, OD700, 18 h, primary screen (AID 1157); settings: P. falciparum Indochina infected erythrocytes, osmotic lysis OD700, 18 h; higher = more signal, called active from +8 up or from −8 down
# [17] = S6 kinase pathway phospho-S6 level changes – cell-based, A549, cytoblot, luminescence, serum-stimulated, primary screen (AID 1158); settings: 5 h, higher = more signal;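 note: serum-stimulated A549 lung adenocarcinoma cells; signal is phosphorylated S6 detected by cytoblot immunostaining with HRP secondary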
# [18] = target: NADPH oxidase 2 (Homo sapiens) (UniProt P04839); assay: compounds shifting NOX2 Amplex Red fluorescence – cell-based, HEK293-NOX2, PMA-stimulated, NOX inhibitor project, primary screen (AID 1159); settings: 45 min, higher = more signal, called active from +8 up or from −8 down; note: test concentration not given here
# Sequence of NADPH oxidase 2 (Homo sapiens) (P04839 whole entry, looked up): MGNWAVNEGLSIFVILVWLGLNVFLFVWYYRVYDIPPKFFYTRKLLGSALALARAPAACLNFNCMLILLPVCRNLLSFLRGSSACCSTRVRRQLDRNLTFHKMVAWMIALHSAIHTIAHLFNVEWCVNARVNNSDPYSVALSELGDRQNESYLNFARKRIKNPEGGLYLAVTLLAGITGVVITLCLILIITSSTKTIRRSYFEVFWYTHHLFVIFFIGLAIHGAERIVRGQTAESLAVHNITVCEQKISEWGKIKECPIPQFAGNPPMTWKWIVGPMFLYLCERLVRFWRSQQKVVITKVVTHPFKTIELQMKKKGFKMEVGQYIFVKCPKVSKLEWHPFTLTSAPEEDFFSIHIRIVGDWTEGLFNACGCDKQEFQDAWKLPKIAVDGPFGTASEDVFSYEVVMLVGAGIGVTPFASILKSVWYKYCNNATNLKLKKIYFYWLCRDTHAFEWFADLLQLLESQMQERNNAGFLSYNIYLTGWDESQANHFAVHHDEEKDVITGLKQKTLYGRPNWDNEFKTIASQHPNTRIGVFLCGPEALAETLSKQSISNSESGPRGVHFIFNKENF
# [19] = target: NADPH oxidase 4 (Homo sapiens) (UniProt Q9NPH5); assay: compounds shifting NOX4 Amplex Red fluorescence – cell-based, HEK293-NOX4, tetracycline-induced, NOX inhibitor project, primary screen (AID 1160); settings: HEK293-NOX4, Amplex Red H2O2 fluorescence, 45 min; higher = more signal, called active from +8 up or from −8 down
# Sequence of NADPH oxidase 4 (Homo sapiens) (Q9NPH5 whole entry, looked up): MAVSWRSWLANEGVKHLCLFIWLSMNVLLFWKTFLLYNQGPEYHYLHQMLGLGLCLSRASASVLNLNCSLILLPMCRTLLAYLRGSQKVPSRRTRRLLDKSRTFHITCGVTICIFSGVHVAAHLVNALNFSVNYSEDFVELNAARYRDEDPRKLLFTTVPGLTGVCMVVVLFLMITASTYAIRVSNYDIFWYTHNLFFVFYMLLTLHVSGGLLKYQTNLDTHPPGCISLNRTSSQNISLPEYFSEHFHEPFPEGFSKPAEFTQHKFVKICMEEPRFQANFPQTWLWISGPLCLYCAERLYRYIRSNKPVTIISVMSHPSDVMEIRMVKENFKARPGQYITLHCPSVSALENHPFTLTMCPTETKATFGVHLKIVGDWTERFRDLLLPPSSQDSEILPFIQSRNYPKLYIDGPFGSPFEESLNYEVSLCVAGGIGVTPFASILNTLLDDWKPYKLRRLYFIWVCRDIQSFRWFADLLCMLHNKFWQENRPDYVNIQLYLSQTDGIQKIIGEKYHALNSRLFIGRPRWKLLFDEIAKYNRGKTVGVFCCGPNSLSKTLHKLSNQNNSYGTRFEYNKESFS
# [20] = target: NADPH oxidase 5 (Homo sapiens) (UniProt Q96PH1); assay: compounds shifting NOX5 Amplex Red fluorescence – cell-based, HEK293-NOX5, NOX inhibitor project, primary screen (AID 1161); settings: HEK293-NOX5, ionomycin, 45 min, higher = more signal
# Sequence of NADPH oxidase 5 (Homo sapiens) (Q96PH1 whole entry, looked up): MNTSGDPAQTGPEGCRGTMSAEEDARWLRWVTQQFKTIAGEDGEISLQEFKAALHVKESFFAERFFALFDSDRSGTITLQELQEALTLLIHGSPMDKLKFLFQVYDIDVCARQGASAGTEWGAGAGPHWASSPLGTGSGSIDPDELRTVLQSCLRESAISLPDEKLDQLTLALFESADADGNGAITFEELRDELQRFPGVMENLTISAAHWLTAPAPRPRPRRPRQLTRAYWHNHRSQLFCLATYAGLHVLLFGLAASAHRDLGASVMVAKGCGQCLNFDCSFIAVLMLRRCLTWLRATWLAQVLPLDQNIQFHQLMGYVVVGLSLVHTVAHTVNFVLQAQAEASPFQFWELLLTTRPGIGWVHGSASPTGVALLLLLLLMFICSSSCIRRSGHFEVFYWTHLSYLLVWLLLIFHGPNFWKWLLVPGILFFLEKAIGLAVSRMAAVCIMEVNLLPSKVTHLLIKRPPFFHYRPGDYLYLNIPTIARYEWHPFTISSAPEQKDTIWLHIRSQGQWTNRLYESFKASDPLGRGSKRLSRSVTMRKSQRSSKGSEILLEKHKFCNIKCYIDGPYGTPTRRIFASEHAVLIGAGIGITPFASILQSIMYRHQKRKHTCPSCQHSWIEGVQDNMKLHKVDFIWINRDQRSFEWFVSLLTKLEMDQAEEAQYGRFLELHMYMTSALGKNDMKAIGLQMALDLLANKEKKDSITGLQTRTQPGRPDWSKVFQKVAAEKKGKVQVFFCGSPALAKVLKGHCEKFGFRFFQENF
SMILES,composite z-score [1],z-score [2],z-score [3],z-score [4],z-score [5],composite z-score [6],composite z-score [7],composite z-score (Torsin-1A (Homo sapiens) [8]),composite z-score (Torsin-1A (Homo sapiens) [9]),composite z-score [10],z-score [11],composite z-score [12],z-score [13],z-score [14],z-score [15],z-score [16],z-score [17],z-score [18],z-score [19],z-score [20]
CCN1C(=O)[C@H]2[C@H]3[C@H](O)[C@H](O)CC(=NNC(=O)OCc4ccc(OC)cc4)[C@H]3CC[C@H]2C1=O,0.153,-0.0769 (inactive),0.619 (inactive),0.344 (inactive),-0.287 (inactive),0.398,0.124,0.275,-0.023,-0.121,0.386 (inactive),0.792,3.18 (inactive),-0.464 (inactive),0.175 (inactive),0.232 (inactive),0.479,-0.447 (inactive),0.0987 (inactive),0.0869
CC(CO)N1C(=O)[C@@H]2C3C(=O)OCCC=C[C@H]3OC23C=CCN(c2ccc(Cl)cc2)C(=O)[C@@H]13 (some centres undefined),-0.396 and -0.34,-0.666 (inactive) and -0.787 (inactive),1.06 (inactive) and 0.664 (inactive),0.187 (inactive) and 0.325 (inactive),-0.613 (inactive) and 0.478 (inactive),-0.9 and 0.152,-0.111 and 0.0541,-1.09 and -1.53,-2.42 and -1.49,-0.359 and 0.829,-0.0529 (inactive) and -0.655 (inactive),-0.142 and 0.422,0.725 (inactive) and 3.92 (inactive),1.02 (inactive) and 0.352 (inactive),0.741 (inactive) and 0.968 (inactive),0.817 (inactive) and 0.0372 (inactive),-0.7 and -0.574,1.59 (inactive) and 1.47 (inactive),1.03 (inactive) and 1.11 (inactive),2.46 and 2.5
COc1ccc(COC(=O)NN=C2C[C@@H](O)[C@@H](O)[C@@H]3[C@@H]4C(=O)N(C(C)(C)C)C(=O)[C@@H]4CC[C@H]23)cc1,-0.0647,-1.47 (inactive),0.439 (inactive),0.876 (inactive),0.479 (inactive),-0.199,-0.151,0.656,-0.178,0.352,0.91 (inactive),0.0169,1.91 (inactive),-1.4 (inactive),0.708 (inactive),-1.93 (inactive),1.25,-0.818 (inactive),0.00608 (inactive),-1.43
C[C@@H]1CC[C@H]2C(=O)O[C@H](CN=[N+]=[N-])CN2[C@H]1c1ccc(Br)cc1,-0.0328 and -0.216,-2.85 (inactive) and -0.512 (inactive),-0.203 (inactive) and -0.277 (inactive),-0.162 (inactive) and 3.89 (inactive),-0.177 (inactive) and -0.414 (inactive),-0.167 and 0.0058,0.0232 and -0.154,0.225 and 0.372,0.455 and 0.101,0.286 and -0.196,-1.87 (inactive) and -0.609 (inactive),0.0457 and -0.284,-0.1 (inactive) and 2.08 (inactive),0.23 (inactive) and 1.03 (inactive),0.124 (inactive) and 0.564 (inactive),-0.12 (inactive) and 0.491 (inactive),-0.524 and -0.466,0.993 (inactive) and 0.995 (inactive),-0.0537 (inactive) and -0.184 (inactive),-0.124 and 0.779
COC(=O)C1=C(C)N(Cc2ccccc2)C2=C3C(=O)N(C)C(=O)[C@@H]3[C@@](O)(C(=O)OC)C(=O)N2[C@@H]1c1ccccc1,0.147 and 0.126,0.961 (inactive) and -0.294 (inactive),-0.153 (inactive) and -0.448 (inactive),2.18 (inactive) and 0.992 (inactive),-0.152 (inactive) and -0.755 (inactive),0.378 and 0.131,0.038 and 0.0173,0.154 and 0.161,0.491 and 0.207,-0.004 and 0.436,0.71 (inactive) and -0.313 (inactive),0.0341 and 0.0278,-0.188 (inactive) and -1.06 (inactive),-0.215 (inactive) and -1.49 (inactive),-0.745 (inactive) and -0.379 (inactive),-0.339 (inactive) and -1.77 (inactive),-0.137 and 1.48,1.13 (inactive) and -0.926 (inactive),0.507 (inactive) and 0.254 (inactive),-0.0308 and 0.418
C=CCN(C(=O)C(c1cccs1)N(C(=O)/C=C\C(=O)O)c1ccc(CCO)cc1)c1ccc(OC)cc1 (centres undefined),-1.21 and -1.14,0.369 (inactive) and 0.0408 (inactive),-2.25 (inactive) and -0.545 (inactive),-0.358 (inactive) and 0.463 (inactive),-0.308 (inactive) and 0.311 (inactive),-1.31 and -0.93,-0.257 and -0.203,-3.35 and -2.12,0.425 and -1.7,-1.17 and -0.672,2.16 (inactive) and 0.76 (inactive),-0.0186 and -0.229,1.73 (inactive) and -1.02 (inactive),0.0371 (inactive) and -0.3 (inactive),-0.0439 (inactive) and 0.347 (inactive),0.454 (inactive) and -0.0131 (inactive),0.749 and 0.862,-0.147 (inactive) and -0.268 (inactive),-0.649 (inactive) and -1.34 (inactive),0.137 and -0.261
C[N+](C)(C)CCCCCCNC(=O)[C@H]1C[C@H]2C(=O)N[C@@H](CCCC[N+](C)(C)C)C(=O)N2[C@H]1c1ccc(O)cc1,0.0916 and 0.169,-2.26 (inactive) and 0.0462 (inactive),-0.978 (inactive) and -0.491 (inactive),-1.22 (inactive) and 0.423 (inactive),0.188 (inactive) and -0.798 (inactive),-0.52 and -0.486,-0.131 and -0.0313,-0.0883 and -0.172,0.0293 and -0.103,1.14 and 1.93,0.167 (inactive) and 0.234 (inactive),-0.0523 and -0.127,0.453 (inactive) and 0.892 (inactive),-1.12 (inactive) and 0.591 (inactive),-1.11 (inactive) and -2.09 (inactive),-1.46 (inactive) and 0.0065 (inactive),0.0304 and -0.109,-1.5 (inactive) and 0.235 (inactive),-0.479 (inactive) and 0.249 (inactive),-3.22 and 0.0348
CC(C)N1CC=CC23O[C@@H]4C=CCCOC(=O)C4[C@H]2C(=O)N(C(C)CO)[C@@H]3C1=O (some centres undefined),0.797 and -0.143,-0.909 (inactive) and 0.0354 (inactive),–,-0.631 (inactive) and -0.753 (inactive),-0.0522 (inactive) and -0.428 (inactive),-0.55 and 1.17,-0.128 and -0.176,0.0687 and -0.403,-0.0439 and 0.0427,-0.0042 and -0.188,2.39 (inactive) and 2.01 (inactive),0.0004 and -0.147,0.339 (inactive) and 1.47 (inactive),-0.917 (inactive) and -0.564 (inactive),-0.0544 (inactive) and 0.331 (inactive),-1.54 (inactive) and -0.97 (inactive),0.22 and -0.109,1.94 (inactive) and 1.59 (inactive),0.808 (inactive) and 0.594 (inactive),2.17 and 1.76
COC(=O)[C@@]1(Cc2ccc(OC)cc2)[C@H]2c3cc(C(=O)N(C)C)n(Cc4ccc(O)c(OC)c4)c3C[C@H]2CN1C(=O)c1ccccc1,0.0905 and 0.294,-1.03 (inactive) and -2.86 (inactive),0.209 (inactive) and 0.769 (inactive),0.583 (inactive) and 0.197 (inactive),0.217 (inactive) and -0.742 (inactive),1.09 and 0.758,0.293 and 0.714,0.934 and 0.0765,0.692 and 0.318,1.02 and -0.291,-0.583 (inactive) and -1.09 (inactive),0.0913 and 0.661,7.35 (inactive) and 6.71 (inactive),0.45 (inactive) and 1.11 (inactive),2.07 (inactive) and 1.63 (inactive),0.642 (inactive) and 1.38 (inactive),0.217 and 0.749,-1.99 (inactive) and 0.285 (inactive),-6.68 (inactive) and 1.16 (inactive),-5.69 and -0.509
CC(C)=CCCC(C)=CCON=C1C[C@@H](O)[C@@H](O)[C@@H]2[C@@H]3C(=O)N([C@@H](C)c4ccccc4)C(=O)[C@@H]3CC[C@H]12,0.111,-3.97 (inactive),1.09 (inactive),-0.295 (inactive),-0.323 (inactive),0.0138,-0.233,0.594,0.26,1.18,-0.125 (inactive),-0.0603,11.1 (active),0.362 (inactive),1.3 (inactive),-0.944 (inactive),1.27,-1.06 (inactive),-0.306 (inactive),-4.23
COC(=O)C1=C(C)N(Cc2ccccc2)[C@]23O[C@](C(=O)OC)(C(=O)N2[C@@H]1c1ccccc1)[C@@H](c1ccccc1)[C@@H]3C(=O)c1ccccc1,0.216 and 0.0881,-3.24 (inactive) and 0.14 (inactive),-0.137 (inactive),0.751 (inactive) and 0.29 (inactive),-1.08 (inactive) and -0.186 (inactive),0.454 and 0.377,-0.0736 and -0.119,0.388 and 0.241,0.392 and 0.308,0.229 and 0.599,-1.1 (inactive) and 0.116 (inactive),-0.145 and -0.193,1.17 (inactive) and 0.647 (inactive),-0.645 (inactive) and 0.238 (inactive),0.372 (inactive) and 0.467 (inactive),-1.38 (inactive) and 0.0752 (inactive),1.39 and 0.0227,2.38 (inactive) and 0.648 (inactive),0.856 (inactive) and 0.876 (inactive),2.66 and 1.46

# — PubChem BioAssay
